Compounds with a hit are over-represented: about 3.2% of the library has one in this group of screens.
CRFR2-BP ag: agonists of human CRF-binding protein/CRF-R2 receptor complex; HEK293 CRF-R2/CRF-BP, calcium dye fluorescence (FLIPR); percent of saturating CRF peptide response; activation, % at 13.2 µM; 350,000 compounds, 0.46% hits; AID 588473;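 active = activation of at least 50%, plus an integration ratio under a set limit after plate pattern correction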;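 also: plate controls were neutral control wells without compound for no effect and CRF at EC100 for full effect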
aDG glyco act: increases alpha dystroglycan glycosylation; AID 624168; 360,000 compounds, 0.22% hits; activation, % at 10 µM; Pro5-aDG cells, alpha-DG glycosylation AlphaScreen (IIH6); 0% Pro5, 100% B10-LARGE cell signal;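 active = activation of at least 8% versus controls, or a plate z-score of at least 8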;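 also: Pro5 are CHO cells carrying HIG-tagged alpha-DG that lacks glycosylation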
H9c2 protect: myocardial damage modulation in H9c2 cells; protection from H2O2 cell death, % at 20 µM; AID 588492; H9c2 cardiomyocytes, H2O2 injury protection, ATPLite, 2 h; 360,000 compounds, 0.63% hits;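 active = compounds giving at least 50% protection of heart cells from peroxide-induced death in the single-dose screen, raw or plate-pattern-corrected value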;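 also: 0% = DMSO wells with peroxide and 100% = DMSO wells without peroxide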
PfGluPho inh: PfG6PD (Plasmodium falciparum) enzyme inhibition | 350,000 compounds, 0.78% hits | AID 504690 | inhibition, % at 20 µM | PfGluPho enzyme, NADPH resazurin-diaphorase fluorescence;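 active = inhibition reaching at least a set limit at 20 µM in the primary screen, cut at about 59% in these data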;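 also: 0% = DMSO wells with substrate and 100% = DMSO wells lacking glucose-6-phosphate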
CRFR2-BP antag: blocks CRF-induced signaling of the CRF-BP/CRF-R2 complex. HEK293 CRF-R2/CRF-BP, CRF-induced calcium fluorescence. inhibition, % at 11.8 µM. 350,000 compounds, 0.59% hits. AID 588475;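 active = inhibition of the ligand-induced calcium signal above about 50% at the single tested concentration, limit read from the data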
FAS TE block: FAS thioesterase (human) inhibition. recombinant FAS-TE, OMFH fluorogenic substrate, fluorescence endpoint. inhibition, % at 15 µM. 360,000 compounds, 0.67% hits;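 active = compounds whose normalised, plate-corrected inhibition of enzyme fluorescence in the single-dose primary screen is 50% or more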;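 also: 0% = DMSO with enzyme and 100% = substrate without enzyme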
FAS-TE conf: FAS thioesterase (human) inhibition, confirmation; recombinant FAS-TE, OMFH fluorogenic substrate, fluorescence; shares compounds with FAS TE block; 2,300 compounds, 45% hits; inhibition, % at 15 µM;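 active = compounds inhibiting the enzyme by at least 50% at 15 µM in any one of the replicates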;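 also: 0% = enzyme with DMSO only and 100% = wells lacking enzyme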
Starred values were filed as active, the others as inactive.

For O=C(NCc1ccccc1)c1[nH]c(C(F)(F)F)nc1-c1ccccc1 the results were aDG glyco act 0, H9c2 protect -7 and FAS TE block -11.
Screening O=[N+]([O-])c1ccc(C(O)C(CO)NC(=S)Nc2ccccc2)cc1 (stereo unspecified) returned CRFR2-BP ag 1, aDG glyco act 0, H9c2 protect 1, PfGluPho inh 6, CRFR2-BP antag 8, FAS TE block 59* and FAS-TE conf 55*.
For COC(=O)c1ccc(Sc2ccc(C)cc2)c(N)c1 the results were CRFR2-BP ag -1, aDG glyco act 0, H9c2 protect -15, PfGluPho inh 45, CRFR2-BP antag 20 and FAS TE block 13.
`Cc1ccc(NC(=S)NC(CO)C(O)c2ccc([N+](=O)[O-])cc2)cc1` (stereo unspecified) gave CRFR2-BP ag 9, aDG glyco act 0, H9c2 protect -2, PfGluPho inh -16, CRFR2-BP antag 16 and FAS TE block 18.
COCCCn1c(=NC(=O)c2ccccc2)c(C#N)cc2c(=O)n3cccc(C)c3nc21 was read as CRFR2-BP ag 5, aDG glyco act 0, H9c2 protect 36, PfGluPho inh -1, CRFR2-BP antag -2, FAS TE block 51* and FAS-TE conf 46.
For COC(=O)/C=C1/S/C(=N/NC(=O)c2ccccc2OC)NC1=O the results were CRFR2-BP ag 0, aDG glyco act 0, H9c2 protect 0, PfGluPho inh 23, CRFR2-BP antag 13 and FAS TE block -2.
`CCN1C(=O)[C@H]2[C@@H](c3ccc(-c4ccc(OC)cc4)cc3)N[C@@](CC(C)C)(C(=O)OC)[C@H]2C1=O` gave CRFR2-BP ag 1, aDG glyco act 0, H9c2 protect 8, PfGluPho inh -3, CRFR2-BP antag -7 and FAS TE block 19.
CCOC(=O)CNc1ccc(C(=O)OCC)cc1[N+](=O)[O-] was read as CRFR2-BP ag -2, aDG glyco act 0, H9c2 protect -13, PfGluPho inh -5, CRFR2-BP antag 23 and FAS TE block -10.
COc1ccccc1C(=O)COC(=O)c1cc([N+](=O)[O-])ccc1N1CCOCC1 was read as CRFR2-BP ag -2, aDG glyco act 0, H9c2 protect 13, PfGluPho inh 17, CRFR2-BP antag 22, FAS TE block 68* and FAS-TE conf 34*.
`CC(OC(=O)/C=C/c1ccccc1)C(=O)N1CCc2ccccc21` (stereo unspecified) gave CRFR2-BP ag 0, aDG glyco act 0, H9c2 protect -8, PfGluPho inh 1, CRFR2-BP antag 13 and FAS TE block 17.
Screening COc1ccc(NC(=O)O[C@@H](C)[C@@H]2CN3CCc4c([nH]c5ccc(-c6ccc(OC)cc6)cc45)[C@@H]3C[C@@H]2N(C)C(=O)Nc2ccc(OC)cc2)cc1 returned CRFR2-BP ag 0, aDG glyco act 1, H9c2 protect -6, PfGluPho inh 10, CRFR2-BP antag 13, FAS TE block 54* and FAS-TE conf 14.
Screening CCN(CC)S(=O)(=O)c1cc(NC(=O)c2cc(-c3ccccn3)nc3ccccc23)ccc1C returned CRFR2-BP ag 1, aDG glyco act -1, H9c2 protect 26, PfGluPho inh 28, CRFR2-BP antag 27 and FAS TE block 21.
Cn1c(SCC(=O)Nc2ncc(C(F)(F)F)cc2Cl)nnc1-c1ccc(Cl)cc1 was read as CRFR2-BP ag -5, aDG glyco act 0, H9c2 protect 2, PfGluPho inh -11, CRFR2-BP antag 2, FAS TE block 81* and FAS-TE conf 90*.
For O=C(NC1CCCCC1)C1CC(=O)N(c2cccc([N+](=O)[O-])c2)C1 (stereo unspecified) the results were CRFR2-BP ag 1, aDG glyco act 0, H9c2 protect 1, PfGluPho inh -2, CRFR2-BP antag -2, FAS TE block 80* and FAS-TE conf 84*.
For CCn1cc(C(=O)NCCCN2CCCC(C)C2)c(=O)c2cc(S(=O)(=O)N3CCc4ccccc4C3)ccc21 (stereo unspecified) the results were CRFR2-BP ag 0, aDG glyco act 6, H9c2 protect -18, PfGluPho inh -4, CRFR2-BP antag -12 and FAS TE block -7.
CCN(CC)C(=O)C1CCCN(c2ccc([N+](=O)[O-])cc2/C=N/NC(=O)c2cccc([N+](=O)[O-])c2)C1 (stereo unspecified) was read as CRFR2-BP ag 2, aDG glyco act 0, H9c2 protect 7, PfGluPho inh -4, CRFR2-BP antag -25, FAS TE block 77* and FAS-TE conf 26.
Screening Cc1ccc(N2C(=N)/C(=C3/Nc4ccccc4S3)C(c3ccccc3)C2=O)cc1 (stereo unspecified) returned CRFR2-BP ag 2, aDG glyco act 0, H9c2 protect -12, PfGluPho inh 23, CRFR2-BP antag -9, FAS TE block 63* and FAS-TE conf 12.
COc1ccc(C(=O)N[C@H](C(=O)N2CCN(c3ccccc3F)CC2)C(C)C)cc1 was read as CRFR2-BP ag -1, aDG glyco act 0, H9c2 protect 1, PfGluPho inh 12, CRFR2-BP antag -8 and FAS TE block 6.
For Cc1sc(N2CCN(S(=O)(=O)c3ccc4c(c3)NC(=O)CO4)CC2)nc1-c1ccccc1 the results were CRFR2-BP ag 0, aDG glyco act 0, H9c2 protect -5, PfGluPho inh 15, CRFR2-BP antag -8, FAS TE block 70* and FAS-TE conf 68*.
For O=C(NN1C(=O)c2ccccc2NC1c1ccc([N+](=O)[O-])o1)c1ccccc1 (stereo unspecified) the results were CRFR2-BP ag -2, aDG glyco act 2, H9c2 protect 5, PfGluPho inh 4, CRFR2-BP antag -45, FAS TE block 52* and FAS-TE conf 40.
Screening CCc1nnc(NC(=O)CCC(=O)N2CCC(Cc3ccccc3)CC2)s1 returned CRFR2-BP ag 0, aDG glyco act 0, H9c2 protect 20, PfGluPho inh -18, CRFR2-BP antag -4 and FAS TE block -7.
For C=CCOc1c(Br)cc(/C=N/Nc2ccc(C(=O)O)cc2)cc1OCC the results were CRFR2-BP ag -11, aDG glyco act 0, H9c2 protect 4, PfGluPho inh -8, CRFR2-BP antag 16, FAS TE block 54* and FAS-TE conf 72*.
For O=C(CSc1ccc(S(=O)(=O)N2CCCC2)cn1)Nc1ccc([N+](=O)[O-])cc1C(F)(F)F the results were CRFR2-BP ag 2, aDG glyco act 0, H9c2 protect -9, PfGluPho inh 7, CRFR2-BP antag 3 and FAS TE block 39.
Screening CCOC1=C2CN(S(=O)(=O)c3ccc(C)cc3)[C@@H](c3ccc(CC)cc3)C[C@H]2[C@H]2C(=O)N(c3ccccc3)C(=O)[C@H]2C1 returned aDG glyco act 0, H9c2 protect 2, FAS TE block 72* and FAS-TE conf 31.
COc1ccccc1C(=O)N/C(=C/c1cccc([N+](=O)[O-])c1)C(=O)Nc1cccc(C(=O)O)c1 was read as CRFR2-BP ag -2, aDG glyco act 0, H9c2 protect 10, PfGluPho inh -25, CRFR2-BP antag -10 and FAS TE block 0.
